system: HepG2; assay: GSK_TCMDC: Percent inhibition of human HepG2 cell line. Test compounds present at 10uM.; assay type: functional

Structure (SMILES) | Inhibition [%]
CC1(C)N=C(N)N=C(N)N1c1cc(Cl)c(Cl)cc1Cl.Cl | 11
Cl.O=C(Nc1cccc2ccccc12)N1CCc2cc3nccc(N4CCN5CCC[C@H]5C4)c3cc21 | 11
O=C(Nc1ccncc1)c1cc(C(=O)Nc2ccncc2)cc([N+](=O)[O-])c1 | 1
CC(C)(C)CCN1CCC(CNC(=O)c2cc(-c3cccc(Cl)c3)cs2)C1.O=C(O)C(F)(F)F (centres undefined) | 50
COc1ccc(Nc2nccc(N3CCC(NC(=O)C(C)c4ccc(Cl)cc4)C3)n2)cc1 (centres undefined) | 35
CCC(=O)Nc1ccc(Nc2nc(C)cc(N3CCCC3)n2)cc1 | 34
c1ccc(CN2CCN(c3cc(-c4cncc(-c5ccccc5)c4)nc(-c4ccccc4)n3)CC2)cc1 | 9
O=C(N/C(=C/c1cccc([N+](=O)[O-])c1)c1nc2ccccc2[nH]1)c1cccc(Br)c1 | 0
Br.CCCCCCCn1c2c(c(=N)c3c1CCC3)CCCC2 | 46
CN1CCN(c2cccc(NC(=O)c3ccc(-c4ccc(C#N)cc4)cc3)c2)CC1 | 31
CCN1CCC(N(Cc2ccc(-c3ccc(C(F)(F)F)cc3)cc2)C(=O)Cn2c(CCc3cccc(F)c3F)cc(=O)c3cn(C)nc32)CC1.O=C(O)C(O)C(O)C(=O)O | 27
O=[N+]([O-])c1ccc(-c2ccc(C=NNc3nc(Nc4ccccc4)nc(Nc4ccccc4)n3)o2)cc1 | 0
CCc1nc2nc(C)cc(Nc3ccc(F)c(Cl)c3)n2n1 | 2
CCN(CC)CCCCNc1cc(-c2[nH]c(-c3c(Cl)cccc3Cl)nc2-c2ccc3cc(OC)ccc3c2)ccn1.O=C(O)C(F)(F)F | 23

From ChEMBL document CHEMBL1157539, “Thousands of chemical starting points for antimalarial lead identification” (Nature, 2010)
